In the library only some 3.1% were active in any assay of this set; here they are far more common.
pS6 MEF inh – Acumen qHTS Assay for Inhibitors of the mTORC1 Signaling Pathway in MEF (Tsc2-/-, p53-/-) Cells: Sytravon; Tsc2-/- p53-/- MEF, phospho-rpS6 immunofluorescence/PI, 24 h; Potency, µM (top dose mostly 38.3 µM), actives largely listed as inhibitors; actives 0.78% (n = 44,000); also: nearly all actives have a fitted effect of over 50% in size
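Tsc2-/-, p53-/- MEFs (empty-vector stable line) in DMEM + 10% FBS were treated with compounds 24 h at 37 degree Celsius, fixed, and immunostained for phospho-rpS6 (Alexa-488) with propidium iodide counterstain. Laser-scanning cytometry gave % positive cells, normalized against 7.5 nM rapamycin and DMSO.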
SKOV3 invasion – Primary qHTS assay for Inhibitors of ovarian cancer metastasis using an organotypic tumor microenvironment (TME) model; SKOV3ip1-GFP adhesion/invasion on 3D omental model, fluorescence; Potency, µM (top dose mostly 45.8 µM), hits mostly inhibitors; actives 0.1% (n = 46,000); also: nearly all actives have a fitted effect of over 65% in size
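qHTS, 4-pt dose (0.36-46 umol/L); SKOV3ip1-GFP, 1,200 cells/well, no FBS; primary omental fibroblast/mesothelial co-culture 48 h pre-grown; 2 h RT + 16 h 37 C; PBS wash, 4% PFA; GFP count 488/509 nm.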
p53null 32C tox – qHTS Screen for Compounds that Selectively Target Cancer Cells with p53 Mutations: Cytotoxicity of p53 Null Cells at the Permissive Temperature | actives 0.62% (n = 55,000) | AID 903, 2007 | Potency, µM (top dose mostly 46.1 µM), most hits filed as cytotoxic | H1299-neo p53 null cells, ATP luminescence, 24 h, 32C; also: nearly all actives have a fitted effect of over 55% in size
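H1299-neo (p53-null) cells, 600/well, were pre-incubated overnight at 37C, then exposed to compounds at up to 46 uM for 24 hr at 32C. Viability was measured as ATP content by luminescence, and AC50 values came from Hill fits.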
S16 F2sN tox – Cell viability qHTS assay in S16 Pmp22-F2sN cells; S16 Pmp22-F2sN Schwann cells viability, CellTiter-Glo, 24 h; Potency, µM (titrated, usually from 57.5 µM), hits mostly cytotoxic; actives 0.48% (n = 43,000); also: nearly all actives have a fitted effect of over 65% in size
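Seed 500-1,000 S16 Pmp22-F2sN cells per well in phenol-red-free DMEM with 10% heat-inactivated FBS; pin-add 23 nL compound; incubate 24 h at 37C; add CellTiter-Glo, wait 15 min protected from light; read luminescence.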
PMP22 txn – Cell-based coincidence reporter assay to measure PMP22 gene transcription in S16 Pmp22-F2sN cells - Primary screen | Potency, µM (series often up to 57.5 µM), most hits filed as inhibitors | S16 Pmp22-F2sN Schwann cells (luciferase reporters placed in the Pmp22 gene), FLuc/NLuc coincidence luminescence, 24 h | actives 2% (n = 43,000) | AID 1508649, 2021; active = clear falling dose curves in both reporters; inconclusive = both reporters move, but less clearly or upward; inactive = either reporter flat; the % is the NLuc reporter signal
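Luminescent read-out of sequential FLuc and NLuc signals from a reporter embedded in the Pmp22 3' UTR of S16 Schwann cells, taken after 24 h compound exposure at 37C; compounds reducing both signals score as inhibitors of expression.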
p53null 39C kill – qHTS Screen for Compounds that Selectively Target Cancer Cells with p53 Mutations: Cytotoxicity of p53 Null Cells at the Nonpermissive Temperature; actives 0.97% (n = 55,000); Potency, µM (highest dose often 46.1 µM), usual class: cytotoxic; H1299 p53-null (neo) cells, 39C, ATPlite viability, 24 h; also: nearly all actives have a fitted effect of over 50% in size
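Following overnight plating at 37C (600 cells/well), H1299-neo or H1299-p53A138V cells are dosed up to 46 uM. Incubation lasts 24 hr at 39C before ATP detection.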
NLuc sat counter – Biochemical NLuc saturation counterscreen for small molecule modulators of PMP22 gene expression - Nano-Glo assay | Potency, µM (titrated, usually from 57.5 µM), usual class: inhibitors | shares compounds with PMP22 txn | actives 4% (n = 690) | Secreted NLuc enzyme (filtered S16 cell medium), Nano-Glo luminescence
NLuc Km ctr – Biochemical coelenterazine-based NLuc counterscreen for small molecule modulators of PMP22 gene expression - Km assay; secreted NLuc enzyme, coelenterazine luminescence, Km conditions; actives 5% (n = 690); AID 1508639, 2021; shares compounds with PMP22 txn; Potency, µM (top dose mostly 57.5 µM), most hits filed as inhibitors
FLuc ctr PMP22 – Biochemical FLuc counterscreen for small molecule modulators of PMP22 gene expression; Potency, µM (titrated, usually from 57.5 µM), hits mostly inhibitors; AID 1508640, 2021; shares compounds with PMP22 txn; purified P. pyralis FLuc, luminescence, 10 min; 690 tested, under 10 active
Target sequence (P08659 whole entry, looked up): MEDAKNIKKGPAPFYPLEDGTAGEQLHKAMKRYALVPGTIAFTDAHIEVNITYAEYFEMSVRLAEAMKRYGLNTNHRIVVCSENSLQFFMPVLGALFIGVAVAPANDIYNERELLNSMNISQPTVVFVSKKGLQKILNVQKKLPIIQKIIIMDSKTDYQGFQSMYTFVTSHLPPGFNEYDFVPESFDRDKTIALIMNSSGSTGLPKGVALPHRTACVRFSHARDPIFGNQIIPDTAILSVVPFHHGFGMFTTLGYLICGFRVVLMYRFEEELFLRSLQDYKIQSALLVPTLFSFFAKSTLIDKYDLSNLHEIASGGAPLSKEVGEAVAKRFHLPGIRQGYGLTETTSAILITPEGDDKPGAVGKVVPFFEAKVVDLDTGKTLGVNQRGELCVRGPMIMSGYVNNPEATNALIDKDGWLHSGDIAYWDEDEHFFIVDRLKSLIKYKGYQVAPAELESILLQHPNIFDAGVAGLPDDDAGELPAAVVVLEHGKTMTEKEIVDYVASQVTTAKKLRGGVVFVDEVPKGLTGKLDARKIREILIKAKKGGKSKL
S16 viab conf – Cell viability qHTS assay in S16 Pmp22-F2sN cells - Confirmatory screen; shares compounds with PMP22 txn; S16 Schwann cells viability, CellTiter-Glo ATP luminescence, 24 h; Potency, µM (top dose mostly 57.5 µM), most hits filed as cytotoxic; actives 7% (n = 690)
PMP22 txn conf – Cell-based coincidence reporter assay to measure PMP22 gene transcription in S16 Pmp22-F2sN cells - Confirmatory screen. shares compounds with PMP22 txn. Potency, µM (doses to about 57.5 µM), actives largely listed as inhibitors. actives 22% (n = 690). S16 Schwann cells Pmp22-F2sN, dual luciferase, 24 h; active = clear falling dose curves in both reporters; inconclusive = both reporters move, but less clearly or upward; inactive = either reporter flat; the % is the FLuc reporter signal
PMP22 prot conf – Cell-based HiBiT reporter assay to measure PMP22 protein expression in S16 Pmp22-HiBiT cells - Confirmatory screen; shares compounds with PMP22 txn; S16 Schwann cells Pmp22-HiBiT, luminescence, 48 h; Potency, µM (doses to about 27.9 µM), most hits filed as inhibitors; 95 tested, under 10 active
Target sequence (P25094 whole entry, looked up): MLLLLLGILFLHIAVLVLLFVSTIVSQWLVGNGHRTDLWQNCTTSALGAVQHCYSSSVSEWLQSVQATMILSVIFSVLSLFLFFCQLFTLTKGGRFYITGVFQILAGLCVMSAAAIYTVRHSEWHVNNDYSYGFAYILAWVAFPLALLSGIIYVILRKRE
Large screens that a line does not name were inactive (follow-up assays come after a bar, where shown). Unless noted, calls follow the shape of the dose curve; as a rule, active = well fitted curve in the direction sought with a large enough effect; inconclusive = small, poorly fitted or top-dose-only effect, or another doubt; inactive = no such curve, though single readings can be large; an effect the other way counts as inactive or inconclusive.

Cc1ccc(NC(=O)C2(c3ccc4c(c3)OC(F)(F)O4)CC2)nc1-c1cccc(C(=O)O)c1	none (no result: pS6 MEF inh, p53null 32C tox, S16 F2sN tox, PMP22 txn, p53null 39C kill)
O=C(CCCn1c(=O)c2ccccc2n(CC(=O)Nc2ccc(F)cc2F)c1=O)NCc1ccccc1Cl	PMP22 txn inconclusive
CCCCn1cc2c(c1-c1ccccc1Br)c(=O)n(C)c(=O)n2C	PMP22 txn 15µM | NLuc sat counter inconclusive | NLuc Km ctr inactive | FLuc ctr PMP22 inactive | S16 viab conf inactive | PMP22 txn conf inactive
O=C(CCS(=O)(=O)c1nc(-c2ccc3c(c2)OCO3)cc(C(F)(F)F)n1)Nc1ccccc1F	SKOV3 invasion inconclusive, PMP22 txn inconclusive
CCCCNc1oc(-c2ccc(COc3ccc(OC)cc3)o2)nc1C#N	none
COc1ccc(-c2cc(=O)c3c(O)cc(O[C@@H]4O[C@H](CO[C@@H]5O[C@@H](C)[C@H](O)[C@@H](O)[C@@H]5O)[C@@H](O)[C@H](O)[C@@H]4O)cc3o2)cc1O	none (no result: pS6 MEF inh, p53null 32C tox, S16 F2sN tox, PMP22 txn, p53null 39C kill)
Clc1ccc(-c2nnn3c2nc(NCc2ccc4c(c2)OCO4)c2ccccc23)cc1	PMP22 txn inconclusive
COc1ccc(NC(=O)Cn2cnc3ccc(S(=O)(=O)N4CCC(C)CC4)cc3c2=O)c(OC)c1	none (no result: p53null 32C tox, p53null 39C kill)
Cc1ccc(OCC(=O)Nc2ccc3nc(SCC(=O)N4CCc5ccccc54)sc3c2)cc1	PMP22 txn 2.4µM | NLuc sat counter inactive | NLuc Km ctr inactive | FLuc ctr PMP22 inactive | S16 viab conf inactive | PMP22 txn conf 7.3µM | PMP22 prot conf inconclusive
Cc1ccc(CN(Cc2cccn2-c2nnc(N3CCCC3=O)s2)C(=O)Nc2ccccc2C(F)(F)F)cc1	S16 F2sN tox inconclusive, PMP22 txn 19µM | NLuc sat counter inconclusive | NLuc Km ctr inconclusive | FLuc ctr PMP22 inactive | S16 viab conf inactive | PMP22 txn conf inactive
CCOC(=O)c1cc2c(=O)n3ccccc3nc2n(CC(C)C)c1=NC(=O)COc1ccc(Cl)cc1	PMP22 txn 16µM | NLuc sat counter inactive | NLuc Km ctr inactive | FLuc ctr PMP22 inactive | S16 viab conf inactive | PMP22 txn conf inconclusive
COc1ccc(NC(=O)c2nc(S(=O)(=O)Cc3ccc(C)cc3)ncc2Cl)cc1	pS6 MEF inh 3.7µM, SKOV3 invasion inconclusive, S16 F2sN tox inconclusive, PMP22 txn 11µM, p53null 39C kill inconclusive | NLuc sat counter inactive | NLuc Km ctr inactive | FLuc ctr PMP22 inactive | S16 viab conf inconclusive | PMP22 txn conf 5.8µM | PMP22 prot conf inactive
CCc1ccccc1-n1nnc(-c2nc(-c3ccccc3F)no2)c1C	p53null 32C tox inconclusive, PMP22 txn inconclusive
CC(C)c1onc(-c2c(Cl)cccc2Cl)c1COc1ccc(C=Cc2cccc(C(=O)O)c2)c(Cl)c1	none (no result: pS6 MEF inh, p53null 32C tox, S16 F2sN tox, PMP22 txn, p53null 39C kill)
CC(C)(C)[N+]([O-])=Cc1ccc(S(=O)(=O)O)cc1S(=O)(=O)O	none (no result: pS6 MEF inh, p53null 32C tox, S16 F2sN tox, PMP22 txn, p53null 39C kill)
Cn1c(=O)c2cc(C(=O)NCCCN3CCN(c4ccc(F)cc4)CC3)sc2c2ccccc21	PMP22 txn 19µM | NLuc sat counter inconclusive | NLuc Km ctr inactive | FLuc ctr PMP22 inactive | S16 viab conf 34µM | PMP22 txn conf inconclusive
Cc1cc(Nc2cccc(Br)c2)n2c(nc3ccccc32)c1C#N	S16 F2sN tox inconclusive, PMP22 txn 9µM | NLuc sat counter inactive | NLuc Km ctr inconclusive | FLuc ctr PMP22 inactive | S16 viab conf inactive | PMP22 txn conf inconclusive
CC(=O)N1CCc2c(sc(NC(=O)CSc3ccccc3)c2-c2nc3ccccc3s2)C1	S16 F2sN tox inconclusive, PMP22 txn 4µM | NLuc sat counter inconclusive | NLuc Km ctr inconclusive | FLuc ctr PMP22 inactive | S16 viab conf inconclusive | PMP22 txn conf 13µM | PMP22 prot conf inconclusive
FC(F)c1nc2ccccc2n1-c1nc(N2CCOCC2)nc(N2CCOCC2)n1	none (no result: pS6 MEF inh, p53null 32C tox, S16 F2sN tox, PMP22 txn, p53null 39C kill)
O=C(CCCCn1c(=O)c2ccccc2n(CC(=O)Nc2ccc(F)cc2F)c1=O)NCc1ccccc1Cl	PMP22 txn 16µM | NLuc sat counter inactive | NLuc Km ctr inactive | FLuc ctr PMP22 inactive | S16 viab conf inactive | PMP22 txn conf inconclusive

Source: PubChem (National Center for Advancing Translational Sciences (NCATS))
